# In PubChem BioAssay (NCI):
# About 83,000 compounds went through this panel and 20% of them were active in at least one assay; those are over-represented in the sample as a whole.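 Plates (96-well) were seeded with cells, treated with compound at one concentration, and incubated for 48 hours before percent growth was determined.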 A number with no mark means an inactive call. Active and inactive are the calls of the source. How the source made its calls: active means growth percent below 10; inactive means the rest.
# Tested on: TK-10 renal
# Test: NCI-60 one-dose screen, 48 h (100 = growth as untreated, 0 = no growth, -100 = all killed)
# Details: 10 µM unless noted
row,Structure (SMILES),growth [%]
1,CCC(C)(C)C1CCC(O)CC1 (configuration not stated),98.7
2,COC(=O)C(C)Oc1ccc(OC#N)cc1 (configuration not stated),107
3,CCCC(=O)c1cc(C)ccc1OC,104
4,COC(=O)c1cc(-c2ccc(Cl)c(Cl)c2)[nH]c(=O)c1C#N,103
5,OCCN(CCO)C(=S)S,110
6,CCCC1(c2ccccc2)NC(=O)NC1=O (configuration not stated),95.2
7,Oc1ccccc1O,80.8
8,CNC(=S)NC(C)(C)C,96.8
9,OCC1OC(OC2C(O)C(CO)OC2(CO)OC2OC(CO)C(O)C(O)C2O)C(O)C(O)C1O (configuration not stated),106
10,C=CCc1cc(C(C)=O)cc(OC)c1O,102
11,O=C1NC(=O)C2C(=O)NC(=O)C1C21CCc2ccccc21 (configuration not stated),145
12,COc1ccc(-c2cc(-c3cc(-c4ccc(OC)cc4)nc(N)n3)nc(N)n2)cc1,102
13,CC(=O)NC(N)=S,100
14,COc1ccc(C2OC(N)=C(O)C2=O)cc1OC (configuration not stated),104
15,c1c(-c2cc(C3CC3)[nH]n2)n[nH]c1C1CC1,106
16,O=C(Cc1nc2ccc([N+](=O)[O-])cc2nc1CC(=O)c1ccccc1)c1ccccc1,104
17,C=CCNc1ccccc1,95.7
18,Cc1cc(NC(=O)CSCC(=O)O)no1,86.6
19,CCc1nc(N)nc(N)c1-c1ccc(Cl)cc1,104
20,CC(=O)Cc1cc(-c2cc(CC(C)=O)[nH]n2)n[nH]1,92.4

# Tested on: ACHN renal
# Test: as above
# Details: 10 µM
row,Structure (SMILES),growth
1,Nc1ncnc2[nH]ncc12,8.29% (active)
2,COC(=O)c1[nH]c(=O)c(C#N)c(C(=O)OC)c1C(=O)c1ccccc1,98.1%
3,CCS(=O)(=O)CCCl,97.3%
4,N#Cc1ccc(NC(=O)Nc2cccc(C#N)c2)cc1,92.5%
5,CN(C)CCN(C)CC(C)(C)C(=O)/C=C/c1ccc(Cl)cc1,-27.3% (active)
6,CS(=O)CC1=NC(=N)N=C1CS(C)=O (configuration not stated),107%
7,Cc1cc2nc(CC(=O)c3cccc([N+](=O)[O-])c3)c(=O)[nH]c2cc1C,87.3%
8,CCOC(=O)c1cc(/C=C/c2cccc(Cl)c2)on1,90.9%
9,Cc1ccc(/C=C2\SC(=S)N(c3ccc(F)cc3)C2=O)o1,48.6%
10,OC(c1ccccn1)C(O)c1ccccn1 (configuration not stated),98.2%
11,CC1(O)OC(COc2ccc(Cl)cc2)COC1O (configuration not stated),103%
12,O=C1Cc2ccccc2C(=O)O1,111%
13,CCC(C)(C)C1CCC(O)CC1 (configuration not stated),97.7%
14,CCCNC(=O)c1ccc(S(N)(=O)=O)cc1,101%
15,COC(=O)C(C)Oc1ccc(OC#N)cc1 (configuration not stated),101%
16,CCCC(=O)c1cc(C)ccc1OC,103%
17,COC(=O)c1cc(-c2ccc(Cl)c(Cl)c2)[nH]c(=O)c1C#N,94.8%
18,OCCN(CCO)C(=S)S,109%
19,CCCC1(c2ccccc2)NC(=O)NC1=O (configuration not stated),103%
20,Oc1ccccc1O,92.4%

row,Structure (SMILES),growth
1,CNC(=S)NC(C)(C)C,108%
2,OCC1OC(OC2C(O)C(CO)OC2(CO)OC2OC(CO)C(O)C(O)C2O)C(O)C(O)C1O (configuration not stated),113%
3,C=CCc1cc(C(C)=O)cc(OC)c1O,121%
4,O=C1NC(=O)C2C(=O)NC(=O)C1C21CCc2ccccc21 (configuration not stated),95.6%
5,O=[N+]([O-])c1cccc(N=Nc2ccc(O)cc2O)c1,78.7%
6,NC(=S)N/N=C/c1ccc(N)cc1,108%
7,COc1ccc(-c2cc(-c3cc(-c4ccc(OC)cc4)nc(N)n3)nc(N)n2)cc1,97.6%
8,CC(=O)NC(N)=S,104%
9,Cc1ccccc1N=C(c1ccccc1)C1C(=O)c2ccccc2C1=O,88.3%
10,COc1ccc(C2OC(N)=C(O)C2=O)cc1OC (configuration not stated),96.9%
11,CC(=O)OCC1=CC2OC(=O)C3=COC(OC4OC(CO)C(O)C(O)C4O)C1C32 (configuration not stated),111%
12,c1c(-c2cc(C3CC3)[nH]n2)n[nH]c1C1CC1,99.3%
13,O=C(Cc1nc2ccc([N+](=O)[O-])cc2nc1CC(=O)c1ccccc1)c1ccccc1,57%
14,COc1ccc(C2(O)CCCCC2)cc1,115%
15,C=CCNc1ccccc1,101%
16,Cc1cc(NC(=O)CSCC(=O)O)no1,105%
17,CCc1nc(N)nc(N)c1-c1ccc(Cl)cc1,40.9%
18,CC(=O)Nc1ccc(NC(C)=O)c2c1C(=O)c1ccccc1C2=O,78.8%
19,CC(=O)Cc1cc(-c2cc(CC(C)=O)[nH]n2)n[nH]1,95.1%

# Tested on: CAKI-1 renal
# Test: as above
# Details: 10 µM
row,Structure (SMILES),growth
1,Nc1ncnc2[nH]ncc12,-9.29% (active)
2,COC(=O)c1[nH]c(=O)c(C#N)c(C(=O)OC)c1C(=O)c1ccccc1,90%
3,CCS(=O)(=O)CCCl,101%
4,CN(C)CCN(C)CC(C)(C)C(=O)/C=C/c1ccc(Cl)cc1,8.74% (active)
5,CS(=O)CC1=NC(=N)N=C1CS(C)=O (configuration not stated),92.9%
6,Cc1cc2nc(CC(=O)c3cccc([N+](=O)[O-])c3)c(=O)[nH]c2cc1C,76.5%
7,CCOC(=O)c1cc(/C=C/c2cccc(Cl)c2)on1,91.3%
8,Cc1ccc(/C=C2\SC(=S)N(c3ccc(F)cc3)C2=O)o1,54.9%
9,OC(c1ccccn1)C(O)c1ccccn1 (configuration not stated),116%
10,CC1(O)OC(COc2ccc(Cl)cc2)COC1O (configuration not stated),90.1%
11,O=C1Cc2ccccc2C(=O)O1,99.9%
12,CCC(C)(C)C1CCC(O)CC1 (configuration not stated),115%
13,CCCNC(=O)c1ccc(S(N)(=O)=O)cc1,110%
14,COC(=O)C(C)Oc1ccc(OC#N)cc1 (configuration not stated),86.5%
15,CCCC(=O)c1cc(C)ccc1OC,104%
16,COC(=O)c1cc(-c2ccc(Cl)c(Cl)c2)[nH]c(=O)c1C#N,87.5%
17,OCCN(CCO)C(=S)S,93.1%
18,CCCC1(c2ccccc2)NC(=O)NC1=O (configuration not stated),116%
19,Oc1ccccc1O,93.9%

row,Structure (SMILES),growth
1,CNC(=S)NC(C)(C)C,92.6%
2,OCC1OC(OC2C(O)C(CO)OC2(CO)OC2OC(CO)C(O)C(O)C2O)C(O)C(O)C1O (configuration not stated),115%
3,C=CCc1cc(C(C)=O)cc(OC)c1O,98.2%
4,O=C1NC(=O)C2C(=O)NC(=O)C1C21CCc2ccccc21 (configuration not stated),77.7%
5,O=[N+]([O-])c1cccc(N=Nc2ccc(O)cc2O)c1,39.1%
6,NC(=S)N/N=C/c1ccc(N)cc1,101%
7,COc1ccc(-c2cc(-c3cc(-c4ccc(OC)cc4)nc(N)n3)nc(N)n2)cc1,91.9%
8,CC(=O)NC(N)=S,100%
9,Cc1ccccc1N=C(c1ccccc1)C1C(=O)c2ccccc2C1=O,84.6%
10,COc1ccc(C2OC(N)=C(O)C2=O)cc1OC (configuration not stated),92.7%
11,CC(=O)OCC1=CC2OC(=O)C3=COC(OC4OC(CO)C(O)C(O)C4O)C1C32 (configuration not stated),101%
12,c1c(-c2cc(C3CC3)[nH]n2)n[nH]c1C1CC1,97.6%
13,O=C(Cc1nc2ccc([N+](=O)[O-])cc2nc1CC(=O)c1ccccc1)c1ccccc1,62.9%
14,COc1ccc(C2(O)CCCCC2)cc1,100%
15,C=CCNc1ccccc1,114%
16,Cc1cc(NC(=O)CSCC(=O)O)no1,90%
17,CCc1nc(N)nc(N)c1-c1ccc(Cl)cc1,91.4%
18,CC(=O)Nc1ccc(NC(C)=O)c2c1C(=O)c1ccccc1C2=O,68.6%
19,CC(=O)Cc1cc(-c2cc(CC(C)=O)[nH]n2)n[nH]1,87.7%
